Experimental data as given in PubChem BioAssay (EPA / NIEHS).
Results filed as inconclusive are left out. Calls of active or inactive are those of the source. The calls were made as follows, unless noted: active = hit-call score of the fitted dose curve at least 0.9, where 1 is the maximum; inactive = score below 0.9.

What was measured:
[1] = read-out: Monokine induced gamma interferon (MIG), CXCL9 (gene 4283); experiment: BSK_3C_MIG: BioMAP Diversity Plus: 3C Assay for Monokine induced gamma interferon (MIG) Biomarker Activity (AID 2283021); details: primary human endothelial cells (HUVEC); actives raise or lower the signal;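 as to AC50: MIG protein level measured by immunoassay in the treated endothelial cultures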
Method in brief: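 ELISA measurement of MIG in human umbilical vein endothelial cells 24 h after treatment. Cytotoxicity tracked by SRB staining in parallel cultures; gain or loss of signal fitted relative to DMSO.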

[2] = target: human Vitamin D Receptor (VDR), VDR (gene 7421) (UniProt P11473); experiment: ATG_VDR_TRANS: Attagene TRANS-FACTORIAL HepG2 Assay for human Vitamin D Receptor (VDR) (AID 2283022; active = hit-call score of the fitted dose curve at least 0.9, where 1 is the maximum)
Sequence of human Vitamin D Receptor (VDR), VDR (gene 7421) (P11473 whole entry, looked up, the tested form may be a part): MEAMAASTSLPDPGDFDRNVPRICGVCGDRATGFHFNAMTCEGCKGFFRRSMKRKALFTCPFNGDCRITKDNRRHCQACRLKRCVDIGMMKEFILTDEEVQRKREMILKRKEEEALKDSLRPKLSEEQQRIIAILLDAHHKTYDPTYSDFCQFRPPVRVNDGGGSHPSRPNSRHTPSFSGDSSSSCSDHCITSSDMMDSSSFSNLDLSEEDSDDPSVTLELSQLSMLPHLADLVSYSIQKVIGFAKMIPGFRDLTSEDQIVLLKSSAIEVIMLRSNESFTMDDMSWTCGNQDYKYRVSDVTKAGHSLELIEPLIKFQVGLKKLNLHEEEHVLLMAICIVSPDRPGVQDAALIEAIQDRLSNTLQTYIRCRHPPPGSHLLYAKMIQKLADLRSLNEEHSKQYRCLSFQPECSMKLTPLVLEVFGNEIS
Method in brief: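 Transactivation by an exogenous VDR-Gal4 chimera in transiently transfected HepG2 cells was measured as reporter transcript level 24 hours after chemical treatment. RT-PCR products were analysed by capillary electrophoresis and fitted in the positive direction relative to DMSO.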

[3] = BSK_3C_SRB: Viability Assessment in the BioMAP Diversity Plus: 3C Assay (AID 2283023); details: primary human endothelial cells (HUVEC);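 also: fitted both ways against DMSO so a hit may be signal rise or drop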
Method in brief: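 Cytotoxicity readout in parallel HUVEC 3C cultures: after 24 h compound exposure, cells fixed with 10% TCA, stained with 0.1% SRB and read at 560 nm. Gain or loss relative to DMSO fitted.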

[4] = read-out: Matrix Metallopeptidase 1 (MMP1), MMP1 (gene 4312); experiment: BSK_BE3C_MMP1: BioMAP Diversity Plus: BE3C Assay for Matrix Metallopeptidase 1 (MMP1) Biomarker Activity (AID 2283024); details: primary human bronchial epithelial cells; actives raise or lower the signal
Method in brief: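 ELISA measurement of MMP-1 after 24 h compound exposure of primary human bronchial epithelial cells. Changes in either direction fitted relative to DMSO; parallel SRB staining checked overt cytotoxicity.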

[5] = BSK_3C_Vis: BioMAP Diversity Plus: 3C Assay for Morphology Visualization (AID 2283025); details: primary human endothelial cells (HUVEC);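 also: fitted both ways so gain or loss versus DMSO counts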;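 as to AC50: light microscopy image of cell morphology used as background control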
Method in brief: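 Light-microscopy visualization of HUVEC cultures at 24 h post-treatment, with DMSO as baseline for bidirectional fitting.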

[6] = read-out: Pselectin, SELP (gene 6403); experiment: BSK_4H_Pselectin: BioMAP Diversity Plus: 4H Assay for Pselectin Biomarker Activity (AID 2283026); details: primary human endothelial cells (HUVEC); actives raise or lower the signal
Method in brief: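 ELISA of surface P-selectin on HUVEC, 24 h after dosing, with parallel SRB staining (0.1% after 10% TCA fixation, 560 nm) for overt cytotoxicity. Activity fitted in both directions relative to DMSO.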

[7] = BSK_4H_SRB: Viability Assessment in the BioMAP Diversity Plus: 4H Assay (AID 2283027); details: primary human endothelial cells (HUVEC);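 also: cells exposed to compound for 24 h before staining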;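 as to AC50: curves fitted both ways versus DMSO so AC50 may be loss or gain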
Method in brief: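 Cytotoxicity readout: sulforhodamine B (0.1%) staining of total protein after 10% TCA fixation, measured at 560 nm in human umbilical vein endothelium at 24 h. DMSO set the baseline; fitting was bidirectional.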

[8] = read-out: Thrombomodulin, THBD (gene 7056); experiment: BSK_3C_Thrombomodulin: BioMAP Diversity Plus: 3C Assay for Thrombomodulin Biomarker Activity (AID 2283029); details: primary human endothelial cells (HUVEC); actives raise or lower the signal
Method in brief: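 ELISA measurement of thrombomodulin on HUVEC surface 24 h after chemical dosing; activity fitted in both directions relative to DMSO vehicle.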

[9] = read-out: Urokinase-type plasminogen activator receptor (uPAR), PLAUR (gene 5329); experiment: BSK_4H_uPAR: BioMAP Diversity Plus: 4H Assay for Urokinase-type plasminogen activator receptor (uPAR) Biomarker Activity (AID 2283030); details: primary human endothelial cells (HUVEC); actives raise or lower the signal
Method in brief: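 uPAR level read by ELISA on HUVEC cultures (BioMAP 4H) 24 h post-dosing, analyzed for gain or loss relative to DMSO. Parallel SRB staining assessed overt cytotoxicity.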

[10] = BSK_BE3C_SRB: Viability Assessment in the BioMAP Diversity Plus: BE3C Assay (AID 2283028); details: primary human bronchial epithelial cells;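 as to AC50: fitted both ways so AC50 may mark signal gain or loss versus DMSO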
Method in brief: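 Cytotoxicity read-out: SRB (0.1%) staining of TCA-fixed (10%) human lung bronchial epithelial cells, absorbance 560 nm, 24 h post-dosing. Curves fitted both directions relative to DMSO.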

Measured: AC50

Cc1ccc(C(C)C)cc1
not listed: [10]
inactive: all other assays above

O=C=NCCCCCCN=C=O
not listed: [2] | [10]
inactive: all other assays above

O=c1ccc2ccccc2o1
not listed: [2] | [10]
inactive: all other assays above

COCC(C)OCC(C)OCC(C)O (stereo unspecified)
not listed: [2]
inactive: all other assays above

C[C@]12CC[C@@H]3c4ccc(O)cc4CC[C@H]3[C@@H]1CCC2=O
active: [4] 3.97 µM
not listed: [2] | [10]
inactive: all other assays above

O=c1c(-c2ccc(O)cc2)coc2cc(O)cc(O)c12
active: [3] 25.8 µM | [4] 15.3 µM | [5] 39 µM | [6] 17.1 µM | [7] 14.7 µM | [9] 14.1 µM
inactive: [1] | [2] | [8]

CCCOC(=O)c1cc(O)c(O)c(O)c1
not listed: [10]
inactive: all other assays above

CN(C)C(=O)C1(N2CCCCC2)CCN(CC[C@@]2(c3ccc(Cl)c(Cl)c3)CN(C(=O)c3ccccc3)CCO2)CC1
inactive: [2] | [8]
active: [1] 34.7 µM | [3] 7.1 µM | [4] 29.1 µM | [5] 12.5 µM | [6] 15.6 µM | [7] 18.9 µM | [9] 12.3 µM

O=C(O)Cn1c(=O)n(Cc2ccc(Br)cc2F)c(=O)c2ccc(Cl)cc21
not listed: [10]
inactive: all other assays above

CCCCCCCCCCCC[N+](C)(C)C
inactive: [2]
active: [1] 29.4 µM | [4] 18 µM | [6] 20 µM | [7] 26.9 µM | [10] 32 µM | [8] 5.28 µM | [9] 29.8 µM
